Laboratory results taken from the supplement of paper PMC6609913.
Counter-ions that a name gives are not always drawn. ± gives the standard deviation of the averaged measurements. In all, about 1,300 compounds were measured (“normalised cell viability”: median about 1, lowest 2% from about 0.15 on). The sample as a whole holds a higher share of the lowest values than the screen did.

System: V-C8 + BRCA2 (BRCA2-proficient hamster cells)
Experiment: normalised cell viability (fraction of plate median); higher = more viable cells (less toxic)
Settings: 5 µM
In short: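 Hamster V-C8 cells with and without restored BRCA2 were exposed in 96-well plates to library drugs at 5 μM for 3 days (screen 1) or 6 days (screen 2). Cell viability was scored by resazurin assay, then median-plate normalised, averaging triplicate wells.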

Structure (SMILES): CN1CCN(CCCN2c3ccccc3Sc3ccc(S(=O)(=O)N(C)C)cc32)CC1 [Thioproperazine dimesylate]
- normalised cell viability (treatment time: 3 days): 0.884 ± 0.11
- normalised cell viability (treatment time: 6 days): 0.834 ± 0.039

Structure (SMILES): COC(=O)Nc1nc2ccc(SC(C)C)cc2[nH]1 [Methiazole]
- normalised cell viability (treatment time: 3 days): 0.231 ± 0.016
- normalised cell viability (treatment time: 6 days): 0.245 ± 0.017

Structure (SMILES): COc1ccc2[nH]cc(CCNC(C)=O)c2c1 [Melatonin]
- normalised cell viability (treatment time: 3 days): 1.22 ± 0.097
- normalised cell viability (treatment time: 6 days): 0.928 ± 0.048

Structure (SMILES): CC(C)(C(=O)O)c1ccc(C(O)CCCN2CCC(C(O)(c3ccccc3)c3ccccc3)CC2)cc1 (centres undefined) [Fexofenadine HCl]
- normalised cell viability (treatment time: 3 days): 1.02 ± 0.051
- normalised cell viability (treatment time: 6 days): 1.04 ± 0.026

Structure (SMILES): COc1cccc2c1C(=O)c1c(O)c3c(c(O)c1C2=O)C[C@@](O)(C(=O)CO)C[C@@H]3O[C@H]1C[C@H](N)[C@@H](O)[C@H](C)O1 [Epirubicin hydrochloride]
- normalised cell viability (treatment time: 3 days): 0.136 ± 0.0036
- normalised cell viability (treatment time: 6 days): 0.153 ± 0.024

Structure (SMILES): CNC(=C[N+](=O)[O-])NCCSCc1csc(CN(C)C)n1 [Nizatidine]
- normalised cell viability (treatment time: 3 days): 1 ± 0.012
- normalised cell viability (treatment time: 6 days): 1.05 ± 0.042

Structure (SMILES): CCCCCN(CCCCC)C(=O)C(CCC(=O)O)NC(=O)c1ccc(Cl)c(Cl)c1 (centres undefined) [Lorglumide sodium salt]
- normalised cell viability (treatment time: 3 days): 1 ± 0.032
- normalised cell viability (treatment time: 6 days): 1.04 ± 0.015

Structure (SMILES): Cc1c(Cl)cccc1Nc1ncccc1C(=O)O [Clonixin Lysinate]
- normalised cell viability (treatment time: 3 days): 0.938 ± 0.067
- normalised cell viability (treatment time: 6 days): 0.983 ± 0.046

Structure (SMILES): OC[C@H]1O[C@@H](Oc2ccc(O)cc2)[C@H](O)[C@@H](O)[C@@H]1O [Arbutin]
- normalised cell viability (treatment time: 3 days): 1.02 ± 0.05
- normalised cell viability (treatment time: 6 days): 0.979 ± 0.024

Structure (SMILES): COC(=O)Nc1nc2cc([S+]([O-])c3ccccc3)ccc2[nH]1 (centres undefined) [Oxfendazol]
- normalised cell viability (treatment time: 3 days): 0.74 ± 0.055
- normalised cell viability (treatment time: 6 days): 0.827 ± 0.05

Structure (SMILES): CC[N+](C)(C)Cc1ccccc1Br [Bretylium tosylate]
- normalised cell viability (treatment time: 3 days): 0.9932 ± 0.0068
- normalised cell viability (treatment time: 6 days): 0.977 ± 0.013

Structure (SMILES): Nc1ccn([C@@H]2CS[C@H](CO)O2)c(=O)n1 [Lamivudine]
- normalised cell viability (treatment time: 3 days): 0.335 ± 0.012
- normalised cell viability (treatment time: 6 days): 0.406 ± 0.023

Structure (SMILES): CCCCCCC[N+](CC)(CC)CCCCc1ccc(Cl)cc1 [Clofilium tosylate]
- normalised cell viability (treatment time: 3 days): 0.897 ± 0.063
- normalised cell viability (treatment time: 6 days): 0.935 ± 0.094

Structure (SMILES): COc1ccc(C2CNC(=O)C2)cc1OC1CCCC1 (centres undefined) [Rolipram]
- normalised cell viability (treatment time: 3 days): 0.985 ± 0.037
- normalised cell viability (treatment time: 6 days): 1.15 ± 0.22

Structure (SMILES): CC(=O)OC[C@H]1O[C@@H]([S-])[C@H](OC(C)=O)[C@@H](OC(C)=O)[C@@H]1OC(C)=O.CCP(CC)CC.[Au+] [Auranofin]
- normalised cell viability (treatment time: 3 days): 0.126 ± 0.0085
- normalised cell viability (treatment time: 6 days): 0.128 ± 0.012

Structure (SMILES): CC(C)n1c(/C=C/C(O)CC(O)CC(=O)O)c(-c2ccc(F)cc2)c2ccccc21 (centres undefined) [Fluvastatin sodium salt]
- normalised cell viability (treatment time: 3 days): 0.134 ± 0.0077
- normalised cell viability (treatment time: 6 days): 0.155 ± 0.013

Structure (SMILES): CC(C)(C)NC[C@H](O)c1ccc(O)c(CO)c1 [Levalbuterol hydrochloride]
- normalised cell viability (treatment time: 3 days): 0.965 ± 0.089
- normalised cell viability (treatment time: 6 days): 1.004 ± 0.0069

Structure (SMILES): Cc1cccc(N(C)C(=S)Oc2ccc3ccccc3c2)c1 [Tolnaftate]
- normalised cell viability (treatment time: 3 days): 1.02 ± 0.027
- normalised cell viability (treatment time: 6 days): 1.04 ± 0.044

Structure (SMILES): OC(CCN1CCCC1)(c1ccccc1)C1CCCCC1 (centres undefined) [Procyclidine hydrochloride]
- normalised cell viability (treatment time: 3 days): 0.981 ± 0.047
- normalised cell viability (treatment time: 6 days): 0.987 ± 0.012

Structure (SMILES): CCOCCn1c(N2CCCN(C)CC2)nc2ccccc21 [Emedastine]
- normalised cell viability (treatment time: 3 days): 1.07 ± 0.11
- normalised cell viability (treatment time: 6 days): 1.06 ± 0.032

Structure (SMILES): COC(=O)C1=C(C)NC(C)=C(C(=O)OC(C)C)C1c1cccc2nonc12 (centres undefined) [Isradipine]
- normalised cell viability (treatment time: 3 days): 1.02 ± 0.032
- normalised cell viability (treatment time: 6 days): 0.9264 ± 0.0066

Structure (SMILES): NC(N)=Nc1nc(CSCC/C(N)=N/S(N)(=O)=O)cs1 [Famotidine]
- normalised cell viability (treatment time: 3 days): 1.16 ± 0.079
- normalised cell viability (treatment time: 6 days): 1.1 ± 0.096

Structure (SMILES): COc1cccc2c1C(=O)c1c(O)c3c(c(O)c1C2=O)C[C@@](O)(C(C)=O)C[C@@H]3O[C@H]1C[C@H](N)[C@H](O)[C@H](C)O1 [Daunorubicin hydrochloride]
- normalised cell viability (treatment time: 3 days): 0.136 ± 0.0082
- normalised cell viability (treatment time: 6 days): 0.128 ± 0.015

Structure (SMILES): CN(C)C(=O)C(CCN1CCC(O)(c2ccc(Cl)cc2)CC1)(c1ccccc1)c1ccccc1 [Loperamide hydrochloride]
- normalised cell viability (treatment time: 3 days): 0.687 ± 0.041
- normalised cell viability (treatment time: 6 days): 0.67 ± 0.057

Structure (SMILES): COc1cccc2c1C(=O)c1c(O)c3c(c(O)c1C2=O)C[C@@](O)(C(=O)CO)C[C@@H]3O[C@H]1C[C@H](N)[C@H](O)[C@H](C)O1 [Doxorubicin hydrochloride]
- normalised cell viability (treatment time: 3 days): 0.12 ± 0.0088
- normalised cell viability (treatment time: 6 days): 0.122 ± 0.0099

Structure (SMILES): O=C(Oc1cccc2cccnc12)c1ccccc1 [Benzoxiquine]
- normalised cell viability (treatment time: 3 days): 0.791 ± 0.052
- normalised cell viability (treatment time: 6 days): 0.738 ± 0.056

Structure (SMILES): CC(C)Oc1ccc2c(=O)c(-c3ccccc3)coc2c1 [Ipriflavone]
- normalised cell viability (treatment time: 3 days): 0.993 ± 0.029
- normalised cell viability (treatment time: 6 days): 1.08 ± 0.11
